Results on 39 compounds are retold here after PubChem BioAssay (NCI).

“And” between values parts separate entries of the source, which are not always exact repeats. Equal values may be shown once. This is part of a sample that, as a whole, favours compounds with a hit. Of some 83,000 tested, about 20% had one in any assay.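 Cell lines were cultured in 96-well plates, exposed to a single compound concentration, and assessed for percent growth 48 hours later.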 The source made the active and inactive calls. The calls were made as follows: active = growth percent below 10; inactive = the rest.

For the test, the system named is UACC-62 melanoma. Nature of the test: NCI-60 one-dose screen, 48 h (100 = growth as untreated, 0 = no growth, -100 = all killed). The note with it: 10 µM unless noted.
Consider `CC(C)/C(Cl)=N/OC(=O)Nc1cccc(C(F)(F)F)c1`, for which the growth was -93.1% [100 µM] (active) and -100% [100 µM] (active).
The result for `CC1CC(=O)N(N(C)C)C2(C#N)C(=O)N=C(N)C12C#N` (centres undefined) reads -84.2% [100 µM] (active) and -92.9% [100 µM] (active); that for `COc1cc(Oc2c(C)c(Cl)c(OC)c(Cl)c2OC)c2c(c1Cl)COC2=O`, -38% [100 µM] (active) and -9.28% [100 µM] (active).
As for `CCO/C=N\C1=C(C#N)SC2=N/C(=C\c3ccc(OC)cc3)C(=O)N21`, the growth was 71.9% [100 µM] (inactive) and 70.7% [100 µM] (inactive).
Regarding `COC(=O)C(=O)C(C(=O)C(=O)Nc1ccccc1C(C)=O)c1nc2ccc(C(=O)c3ccccc3)cc2[nH]c1=O` (centres undefined), the growth is 48.7% [100 µM] (inactive) and 10.4% [100 µM] (inactive).
For `COC(=O)c1cc(C#N)[nH]c1-c1ccsc1`, the growth was 67.3% [100 µM] (inactive) and 25.1% [100 µM] (inactive).
As for `C[C@@H]1C[C@@H]2OC(=O)[C@]3(C)[C@H]2[C@@H](OC3(C)O)[C@]2(C)C(=O)C=C[C@@H]12` (some centres undefined), the growth was -84.2% [100 µM] (active) and -97.9% [100 µM] (active).
The result for `CC/C(Cl)=N\OC(=O)Nc1ccc(OC)cc1` reads -92.2% [100 µM] (active) and -94.2% [100 µM] (active).
The result for `Cc1ccc2c(/C=C/c3ccc(N(C)C)cc3)ccc(C(C)C)cc1-2` reads 68.4% [100 µM] (inactive) and 58.1% [100 µM] (inactive); that for `COc1ccccc1-c1n[nH]c(-c2ccccc2O)n1`, 62.2% [100 µM] (inactive) and 50.3% [100 µM] (inactive); that for `C=CC(COC(=O)C(C)(C)OC(C)=O)c1ccc(OC(=O)C(C)C)c(OC)c1` (centres undefined), -92.2% [100 µM] (active) and -93.9% [100 µM] (active).
`CC1CC(C(=O)OC2OC(COC3OC(CO)C(OC4OC(C)C(O)C(O)C4O)C(O)C3O)C(O)C(O)C2O)C2CCC3(C)C(=CCC4(C)C3CCC3C(C)(CO)C(O)C(O)CC34C)C2C1C` (centres undefined): the growth is -93.3% [100 µM] (active) and -100% [100 µM] (active).
Turning to `C=C1C(=O)O[C@H]2C[C@@]3(C)[C@H](O)CCC(=C)[C@@H]3[C@@H](OC(C)=O)[C@H]12`, the growth was -98.5% [100 µM] (active) and -92.2% [100 µM] (active).
On to `Cc1ccc(NC2=N/C(=C/c3ccccc3)C(Cl)=N2)cc1`, for which the growth was 27.6% [100 µM] (inactive) and 12% [100 µM] (inactive).
Take `CC(C)C1OC(N)=C(C#N)C1(C#N)C#N` (centres undefined): the growth is 55.5% [100 µM] (inactive) and 25.9% [100 µM] (inactive).
With `N#Cc1c(N)oc(-c2cccc([N+](=O)[O-])c2)c1C#N`, the growth is -82.9% [100 µM] (active) and -75% [100 µM] (active).
The result for `COc1c2c(c3c(c1OC)c(=O)c1ccccc1n3C)OCO2` reads 58.8% [100 µM] (inactive); that for `C=CCNC1=C2C[C@@H](C)C[C@@H](OC)[C@@H](OC(=O)CCCN)[C@H](C)/C=C(\C)[C@@H](OC(N)=O)[C@H](OC)/C=C\C=C(/C)C(=O)NC(=CC1=O)C2=O`, -57.7% [100 µM] (active) and -64.4% [100 µM] (active); that for `N/N=C(\C(=O)Nc1ccc([N+](=O)[O-])cc1)C(C1=Nc2cc([N+](=O)[O-])ccc2NC1)[N+](=O)[O-]` (centres undefined), 42.3% [100 µM] (inactive) and 14.7% [100 µM] (inactive).
In the case of `COc1ccc2c(c1)N(C(C)=O)CN1C(=O)CCC21` (centres undefined), the growth was 87.4% [100 µM] (inactive) and 102% [100 µM] (inactive).
For the compound `C=C(C)C1CC2(C)C(C)CC(OC(=O)/C(C)=C\C)CC2C(OC(=O)/C(C)=C\C)C1O` (centres undefined), the growth is 5.5% [100 µM] (active).
Regarding `COc1cc2c3cc1Oc1c(OC)c(OC)cc4c1C(Cc1ccc(O)c(c1)-c1cc(ccc1OC)CC3N(C)CC2)N(C)CC4` (centres undefined), the growth is -88% [100 µM] (active) and -95.6% [100 µM] (active).
Regarding `COc1ccc(/C=C2/NC(=S)N=C2Cl)cc1`, the growth is 82.8% [100 µM] (inactive) and 23.4% [100 µM] (inactive).
The result for `Cc1ccc(/C=N/Nc2cnccn2)s1` reads 58.8% [100 µM] (inactive) and 98.5% [100 µM] (inactive); that for `O[C@H]1[C@H](O)[C@@H](Cn2nnc(-c3ccccc3)c2-c2ccccc2)OCO[C@@H]1Cn1nnc(-c2ccccc2)c1-c1ccccc1`, -77.8% [100 µM] (active).
Regarding `N#CC1(C#N)N[C@@H](c2ccsc2)[C@H]2C(=O)N(c3ccccc3)C(=O)[C@H]21`, the growth is 23.2% [100 µM] (inactive) and 0.172% [100 µM] (active).
In the case of `COc1cc(-c2nc(SC)nc3c2CCc2ccccc2-3)cc(OC)c1OC`, the growth is 42.6% [100 µM] (inactive) and 23.7% [100 µM] (inactive).
For `O=C(O)COc1cc(-c2ccccc2F)nc2cc3c(cc12)OCO3`, the growth is 83.2% [100 µM] (inactive) and 64.8% [100 µM] (inactive).
For `CCC1OC2(C)CC(C#N)(C#N)C1(C#N)C(=N)O2` (centres undefined), the growth was 34.6% [100 µM] (inactive).
For `Cc1cc(N(CCC#N)CCC#N)ccc1/C=N/NC(=O)c1cc(Cl)ccc1O`, the growth was 46.2% [100 µM] (inactive) and 8.92% [100 µM] (active).
The result for `O=C1NC(N/N=C\c2ccccc2)=N/C1=C/c1ccccc1` reads -53.2% [100 µM] (active) and -100% [100 µM] (active); that for `Cc1ccc(/C=N/Nc2ccccn2)s1`, 74.5% [100 µM] (inactive) and 87.7% [100 µM] (inactive); that for `CCC(C)C1(O)OC2CC3(C)OC(=CC3=O)/C(C)=C\C3OC(=O)C1(C)C32` (centres undefined), -34.4% [100 µM] (active) and -100% [100 µM] (active).
The result for `NC1N=C(c2ccc(Cl)cc2)C2=C(N1)c1ccccc1CC2` (centres undefined) reads 36.7% [100 µM] (inactive) and -55.8% [100 µM] (active).
Take `CN(C)c1ccc(/C=N/n2c(-c3ccccc3)nc3ccccc3c2=O)cc1`: the growth was 47.5% [100 µM] (inactive) and 13.6% [100 µM] (inactive).
For `COc1cc2c(cc1C1COc3cc4occc4cc3C1=O)OCO2` (centres undefined), the growth was 62.1% [100 µM] (inactive) and 73.4% [100 µM] (inactive).
The result for `N#Cc1nc(-c2cccc(-c3nc(C#N)c(N)o3)n2)oc1N` reads 89.4% [100 µM] (inactive) and 63.8% [100 µM] (inactive).
On to `C=CC1=C(C)C2=NC1=CC1=NC(=C(CC)/C1=C\O)C=C1N=C3C(=C1C)C(=O)[C@H](C(=O)OC)C3=C1NC(=C2)[C@@H](C)[C@@H]1CCC(=O)O`, for which the growth is -28.7% [100 µM] (active) and 0.467% [100 µM] (active).
Turning to `CC(C)=CCc1cc(C2COc3cc4c(c(O)c3C2=O)C=CC(C)(C)O4)c(O)cc1O` (centres undefined), the growth is -86.8% [100 µM] (active) and -97.1% [100 µM] (active).
